Experimental findings from PubChem BioAssay are described below.

For part of these data: Entries with a potency or affinity are not part of this list. The source made the active and inactive calls.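 How the source made its calls, unless noted: active means dose curve with midpoint inside tested range, moderate steepness, plateau gap beyond fit error, low compound glow and bead-link interference; inactive means the rest.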

The target in experiment [1] is Cell division control protein 42 homolog (Homo sapiens) (UniProt P60953). In words: activated mutant Cdc42 GTP-binding inhibitors, dose response, biochemical, multiplex bead flow cytometry, Bodipy-FL-GTP (AID 1333;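 active means fitted half-maximal concentration within the tested dose range, moderate curve steepness, a statistically real signal drop, and little compound fluorescence or tag-binding interference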). In general terms: Flow cytometry measures light scatter and fluorescence of single cells or particles in a stream.
Sequence of Cell division control protein 42 homolog (Homo sapiens) (P60953 whole entry, looked up): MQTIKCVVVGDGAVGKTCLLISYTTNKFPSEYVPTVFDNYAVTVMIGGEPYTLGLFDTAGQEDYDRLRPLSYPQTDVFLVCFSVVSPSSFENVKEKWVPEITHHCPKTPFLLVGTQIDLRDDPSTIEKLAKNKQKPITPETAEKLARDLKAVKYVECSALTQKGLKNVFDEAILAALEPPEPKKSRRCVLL
Experiment [2] has the same target. In words: wildtype Cdc42 GTP-binding inhibitors, dose response, biochemical, multiplex bead flow cytometry, Bodipy-FL-GTP (AID 1334;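 active means fitted half-maximal concentration within the tested range, moderate curve steepness, significant signal drop, and little compound fluorescence or bead-linkage interference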). The settings on record: bead-based flow cytometry, Bodipy-FL-GTP binding to GST-Cdc42; at 100 µM (top of the series) unless noted.
In experiment [3] the target is GTPase HRas (Homo sapiens) (UniProt P01112). Put plainly: inhibitors of GTP binding to wildtype Ras, dose response, biochemical, multiplex bead flow cytometry (AID 1335;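 active means fitted half-maximal concentration within 10 nM to 100 µM, steepness 0.5 to 2, significant signal drop, low assay interference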). The settings on record: bead-based flow cytometry, Bodipy-GTP binding to GST-Ras; at 100 µM (top of the series) unless noted.
Sequence of GTPase HRas (Homo sapiens) (P01112 whole entry, looked up): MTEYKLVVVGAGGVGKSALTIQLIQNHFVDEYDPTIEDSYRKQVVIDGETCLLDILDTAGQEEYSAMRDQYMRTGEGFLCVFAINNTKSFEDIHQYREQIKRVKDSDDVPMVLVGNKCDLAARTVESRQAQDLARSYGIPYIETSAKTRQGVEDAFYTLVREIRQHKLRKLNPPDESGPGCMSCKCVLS
The test system of experiment [4] is Ras-related protein Rab-7a (dog), GTP binding. Put plainly: Rab7 GTP binding inhibitors, potency, dose response, biochemical, wildtype, multiplex bead flow cytometry (AID 1336; call rule not given here).
Experiment [5] addresses Ras-related C3 botulinum toxin substrate 1 (Homo sapiens) (UniProt P63000). Put plainly: wildtype Rac1 GTP binding inhibitors, dose response, biochemical, multiplex bead flow cytometry (AID 1340). The settings on record: GST-Rac1 beads, Bodipy-FL-GTP binding; at 100 µM (top of the series) unless noted.
The target in experiment [6] is GTPase HRas (Homo sapiens) (UniProt P01112). In words: activated Ras mutant GTP binding inhibitors, dose response, biochemical, multiplex bead flow cytometry (AID 1341;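 active means dose-response curve with midpoint inside the tested range, moderate steepness, significant amplitude and little compound fluorescence or bead-attachment interference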;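 further: GST-tagged constitutively activated Ras mutant immobilized on beads and multiplexed with other GTPases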).

For the compound `CCOc1ccc2ccccc2c1/C=N/n1cncn1`, the compound was called inactive in experiment [1], in experiment [4] and in experiment [6]. In experiment [2], this compound came in with a fluorescence, percent of control (lower = inhibition) of 86.7%. This compound yielded a GTP binding, percent of control in experiment [3] of 156%. In experiment [5], the GTP binding signal, raw median fluorescence (lower = inhibition) (MCF (arbitrary fluorescence units)) came to 179.

Turning to `O=C(O)c1cccnc1OCc1ccccc1`, the call in experiment [1], in experiment [4] and in experiment [6] was inactive. Also, the fluorescence, percent of control (lower = inhibition) in experiment [2] turned out to be 88.8%. The GTP binding, percent of control in experiment [3] amounted to 103%. Further, the GTP binding signal, raw median fluorescence (lower = inhibition) (MCF (arbitrary fluorescence units)) in experiment [5] is 63.4.

As to `COc1ccc(C2=Nn3c(nnc3-c3ccccn3)SC2)cc1OC`, the call in experiment [1], in experiment [4] and in experiment [6] was inactive. Moreover, the fluorescence, percent of control (lower = inhibition) in experiment [2] worked out at 34%. The compound also gave a GTP binding, percent of control in experiment [3] of 44.4%. The same compound displayed a GTP binding signal, raw median fluorescence (lower = inhibition) (MCF (arbitrary fluorescence units)) in experiment [5] of 112.

As for `COc1cc(N=c2oc3c(C)ncc(CO)c3cc2C(N)=O)cc(OC)c1OC`, the result in experiment [1], in experiment [4] and in experiment [6] was inactive. The compound also showed a fluorescence, percent of control (lower = inhibition) in experiment [2] of 26.9%. The GTP binding, percent of control in experiment [3] stood at 58.2%. Further, the GTP binding signal, raw median fluorescence (lower = inhibition) (MCF (arbitrary fluorescence units)) in experiment [5] came out at 139.

In the case of `N#Cc1c(C(F)(F)F)cc(-c2ccc(Cl)cc2)[nH]c1=O`, the compound was classed as inactive in experiment [1], in experiment [4] and in experiment [6]. The same compound showed a fluorescence, percent of control (lower = inhibition) in experiment [2] of 27.5%. The same compound gave a GTP binding, percent of control in experiment [3] of 66%. In addition, the GTP binding signal, raw median fluorescence (lower = inhibition) (MCF (arbitrary fluorescence units)) in experiment [5] amounted to 178.

In the case of `Cc1cc2ncn(CCC(=O)NC(C)(C)C)c2cc1C`, the compound was called inactive in experiment [1], in experiment [4] and in experiment [6]. This compound also registered a fluorescence, percent of control (lower = inhibition) in experiment [2] of 40%. The GTP binding, percent of control in experiment [3] is 88.1%. Besides, in experiment [5], the GTP binding signal, raw median fluorescence (lower = inhibition) (MCF (arbitrary fluorescence units)) came out at 320.

Take `N#C/C(=C\c1ccccc1)c1nc2ncccc2[nH]1`: the result in experiment [1], in experiment [4] and in experiment [6] was inactive. Further, the fluorescence, percent of control (lower = inhibition) in experiment [2] is 36.8%. The GTP binding, percent of control in experiment [3] turned out to be 82.5%. The GTP binding signal, raw median fluorescence (lower = inhibition) (MCF (arbitrary fluorescence units)) in experiment [5] turned out to be 276.

Take `O=C(Nc1cccc(-c2ccc3nncn3n2)c1)c1ccco1`: the call in experiment [1], in experiment [4] and in experiment [6] was inactive. In experiment [2], the fluorescence, percent of control (lower = inhibition) was 32.1%. Also, the GTP binding, percent of control in experiment [3] stood at 73%. This compound gave a GTP binding signal, raw median fluorescence (lower = inhibition) (MCF (arbitrary fluorescence units)) in experiment [5] of 157.

As for `CCn1c2ccccc2c2nc3cc(C(=O)O)ccc3nc21`, the result in experiment [1], in experiment [4] and in experiment [6] was inactive. For the same compound, the fluorescence, percent of control (lower = inhibition) in experiment [2] came to 34%. Further, in experiment [3], the GTP binding, percent of control is 74.6%. Besides, the GTP binding signal, raw median fluorescence (lower = inhibition) (MCF (arbitrary fluorescence units)) in experiment [5] was determined as 161.

Turning to `CCN(CC)S(=O)(=O)c1cc([N+](=O)[O-])ccc1N=Nc1c(O)[nH]c2ccccc12`, the compound was classed as inactive in experiment [1], in experiment [4] and in experiment [6]. For the same compound, in experiment [2], the fluorescence, percent of control (lower = inhibition) was determined as 82.9%. Also, in experiment [3], the GTP binding, percent of control is 87.4%. Moreover, the GTP binding signal, raw median fluorescence (lower = inhibition) (MCF (arbitrary fluorescence units)) in experiment [5] was 351.

As to `COc1ccc([N+](=O)[O-])cc1NC(=S)NC(NC(=O)Cc1ccc(OC)c(OC)c1)C(Cl)(Cl)Cl` (centres undefined), the outcome in experiment [1], in experiment [4] and in experiment [6] was inactive. The same compound yielded a fluorescence, percent of control (lower = inhibition) in experiment [2] of 75.7%. The GTP binding, percent of control in experiment [3] stood at 139%. In experiment [5], the GTP binding signal, raw median fluorescence (lower = inhibition) (MCF (arbitrary fluorescence units)) was determined as 151.

For `O=C(NCc1cccnc1)c1cccn2c(=O)c3sccc3nc12`, the compound was called inactive in experiment [1], in experiment [4] and in experiment [6]. The same compound displayed a fluorescence, percent of control (lower = inhibition) in experiment [2] of 32.5%. This compound also had a GTP binding, percent of control in experiment [3] of 74.9%. The compound also registered a GTP binding signal, raw median fluorescence (lower = inhibition) (MCF (arbitrary fluorescence units)) in experiment [5] of 162.

`COc1ccccc1OCCn1cc(C(=O)O)c2ccc(C)cc21`: the compound was classed as inactive in experiment [1], in experiment [4] and in experiment [6]. Also, the fluorescence, percent of control (lower = inhibition) in experiment [2] was found to be 47.9%. The GTP binding, percent of control in experiment [3] was determined as 184%. The compound further gave a GTP binding signal, raw median fluorescence (lower = inhibition) (MCF (arbitrary fluorescence units)) in experiment [5] of 55.5.

With `COC(=O)CSc1nc2cc(Cl)ccc2c(=O)n1C1CCCC1`, the result in experiment [1], in experiment [4] and in experiment [6] was inactive. In experiment [2], the fluorescence, percent of control (lower = inhibition) was 98%. Further, the GTP binding, percent of control in experiment [3] stood at 180%. The compound further had a GTP binding signal, raw median fluorescence (lower = inhibition) (MCF (arbitrary fluorescence units)) in experiment [5] of 186.
